A short description of assay [1]: AP1 Signaling Pathway (AID 357; active = well fitted curve in either direction with a large enough effect, not every such curve was filed as active; also: % is scaled to controls: 0 for no effect and ±100 for the full control effect). The note with it: ME-180 AP-1-bla reporter, EGF-induced, beta-lactamase ratio, 5 h; at 7.69 µM (top of the series) unless noted. In short, it runs like this: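 AP-1-bla ME-180 cells with beta-lactamase reporter under AP-1 response element, stimulated with EC50 EGF; compounds titrated, 5 hours at 37 degrees Celsius. CCF4 read at 460/530 nm ratio; positive and negative modulators judged by AC50.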

Assay [2] concerns the target Cytochrome P450 1A2 (Homo sapiens) (UniProt P05177). The assay is described as follows: p450-cyp1a2 (AID 410; calls by dose curve; also: potency is read from the fitted curve at half-maximal effect;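 as to activity change, negative = inhibition: -100% = full effect of reference inhibitor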). In short, it runs like this:
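20nM CYP1A2, 100uM Luciferin-ME (=Km), 100mM KPO4; cpd 10 min RT; +NADPH regen, 60 min RT; stop/detect 20 min; luminescence. Normalized to furafylline 57 uM = full inhibition.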

Assay [3] is described as follows: NFAT Signaling Pathway (AID 444; active = well fitted curve in either direction with a large enough effect, not every such curve was filed as active;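 also: carbachol stimulus at about its EC50 of 1 µM final; % is scaled to controls: 0 for no effect and ±100 for the full control effect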). As to conditions: Jurkat NFAT-bla M1, carbachol, beta-lactamase ratio, 5 h; at 7.69 µM (top of the series) unless noted. The gist of the method:
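Jurkat cells carrying an NFAT-driven β-lactamase reporter and co-transfected muscarinic M1 receptor were treated with compound plus carbachol (1 uM final, an EC50 level) for 5 h at 37 °C. CCF4 loading followed for 1 h at RT; 460/530 nm ratio gave %activity.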

Assay [4] is described as follows: Stat Signaling Pathway (AID 446; active = well fitted curve in either direction with a large enough effect, not every such curve was filed as active;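 also: ME-180 cervical cancer cells given 40 pM IL-6 alongside compound; SIE-controlled beta-lactamase reporter measured as 460/530 nm FRET emission ratio; % is scaled to controls: 0 for no effect and ±100 for the full control effect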). As to conditions: ME-180 SIE beta-lactamase reporter, IL-6 stimulated, 5 h; at 7.69 µM (top of the series) unless noted. In short, it runs like this:
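Emission at 460 and 530 nm (excitation 405 nm) reports SIE-controlled beta-lactamase in ME-180 cells. Cells received compound with 40 pM IL-6 for 5 hrs at 37 C; data scaled between 300 pM IL-6 and 125 nM JAK-inhibitor controls.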

For assay [5], the target named is Glucocorticoid receptor (Homo sapiens) (UniProt P04150). The assay is described as follows: GR-GFP Redistribution (AID 450;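 active = compounds whose dose series gives a full or clear partial fitted curve of increased nuclear translocation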; also: potency is read from the fitted curve at half-maximal effect). The note with it: U2OS GR-GFP nuclear translocation, laser cytometry, 2 h.
Glucocorticoid receptor (Homo sapiens), sequence (P04150 whole entry, looked up): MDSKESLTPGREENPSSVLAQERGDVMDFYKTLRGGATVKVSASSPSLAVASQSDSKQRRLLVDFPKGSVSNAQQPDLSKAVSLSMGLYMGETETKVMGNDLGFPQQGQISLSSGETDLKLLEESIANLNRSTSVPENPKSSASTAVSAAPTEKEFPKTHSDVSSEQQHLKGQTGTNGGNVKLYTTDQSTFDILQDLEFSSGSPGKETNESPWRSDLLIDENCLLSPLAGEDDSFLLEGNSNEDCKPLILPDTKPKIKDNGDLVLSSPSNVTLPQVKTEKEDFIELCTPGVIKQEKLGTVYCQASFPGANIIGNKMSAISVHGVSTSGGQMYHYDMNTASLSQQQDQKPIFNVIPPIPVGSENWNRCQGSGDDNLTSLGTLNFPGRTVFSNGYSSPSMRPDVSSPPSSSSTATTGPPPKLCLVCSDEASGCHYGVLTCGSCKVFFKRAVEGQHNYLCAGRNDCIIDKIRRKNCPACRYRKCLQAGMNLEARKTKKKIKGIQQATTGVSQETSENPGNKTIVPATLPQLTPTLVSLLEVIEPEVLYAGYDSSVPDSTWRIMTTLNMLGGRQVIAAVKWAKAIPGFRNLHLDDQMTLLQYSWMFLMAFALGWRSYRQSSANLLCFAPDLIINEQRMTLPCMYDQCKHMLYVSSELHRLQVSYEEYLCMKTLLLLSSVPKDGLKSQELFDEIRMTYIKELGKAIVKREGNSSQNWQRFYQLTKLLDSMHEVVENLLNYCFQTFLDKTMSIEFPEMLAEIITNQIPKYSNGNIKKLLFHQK
For assay [6] the target is unchanged. Nature of the assay: GR-EFC Redistribution (AID 451; calls by dose curve; also: potency is read from the fitted curve at half-maximal effect). As to conditions: CHO-K1 GR-EFC translocation, beta-gal luminescence, 2 h. The gist of the method:
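CHO-K1 cells stably expressing nuclear-localized β-gal enzyme acceptor and GR fused C-terminally to the enzyme donor fragment; ligand-driven nuclear translocation restores β-gal by complementation. Compounds titrated up to 46 uM final, 2 h at 37 °C; luminescence read.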

Assay [7] deals with Mitogen-activated protein kinase 10 (Mus musculus) (UniProt Q61831). The assay is described as follows: JNK3 AlphaScreen Assay (AID 530; active = well fitted curve in either direction with a large enough effect, not every such curve was filed as active;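 also: kinase came from lysate of stimulated human HepG2 cells; signal reports phosphorylation of biotinylated GST-cJun 1-79 at Ser73 with 10 µM ATP; % is scaled to controls: 0 for no effect and ±100 for the full control effect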). In short, it runs like this:
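Biotinylated GST-cJun(1-79) served as substrate for JNK3 in HepG2 lysates stimulated with IL-1beta and TNF-alpha. ATP was 10 uM final, pH 7.6. Ser73 phosphorylation was quantified by AlphaScreen (680 nm excitation).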
For orientation: In Alpha technology, singlet oxygen from a donor bead excites a nearby acceptor bead.

Assay [8] deals with 3',5'-cyclic-AMP phosphodiesterase 4B (Homo sapiens) (UniProt Q07343). Nature of the assay: qHTS Assay for Inhibitors of PDE-IV (AID 607; active = well fitted activation curve with a large enough effect in the main read-out, with a control signal flat, not every such curve was filed as active; also: % of control where 0% means no effect). The gist of the method:
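The readout is membrane depolarisation from a cAMP-sensing CNG channel, detected with a potential dye at ex 535/em 590. Cells were HEK293-derived (endogenous PDE-IV) at 1000 cells/well, titrated up to 22.9 uM final.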
(In qHTS, concentration-response curves come from the screen itself.)

For assay [9], the target named is Cytochrome P450 3A4 (Homo sapiens) (UniProt P08684). Nature of the assay: qHTS Assay for Activators of Cytochrome P450 3A4 (AID 885). Also: nearly all actives have a fitted effect of over 65% in size. The gist of the method:
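Activators are scored by enhanced luminescence from CYP3A4 conversion of luciferin-PPXE (25uM, equal to KM) to luciferin, after 60 min at RT with an NADPH-regenerating system.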

Assay [10] concerns the target Dual specificity protein kinase CLK4 (Homo sapiens) (UniProt Q9HAZ1). Nature of the assay: qHTS Assay for Inhibitors of CDC-like Kinase 4 (Kinase-Glo Assay) (AID 1770). Also: nearly all actives have a fitted effect of over 65% in size. Also: potency is read from the fitted curve at half-maximal effect. The gist of the method: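 25 nM Clk4 with 100 uM RS repeat peptide and 1 uM ATP (final) in Tris pH7.5, 10 mM MgCl2, 4.5 h at room temperature. Remaining ATP measured by Kinase-Glo luciferase luminescence.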

For assay [11] the target is unchanged. Nature of the assay: qHTS Assay for Inhibitors of CDC-like Kinase 4 (ADP-Glo Assay) (AID 1771). Also: nearly all actives have a fitted effect of over 70% in size. Also: potency is read from the fitted curve at half-maximal effect. The gist of the method: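 25 nM Clk4, 100 uM RS peptide, 1 uM ATP (final); 2 mM MgCl2, 0.5 mM EGTA, 2.5 mM DTT, 0.01% Triton X-100; 1 hr RT. ADP-Glo readout: ATP depletion 45 min, conversion/luciferase 30 min, luminescence.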
For assay [12] the target is unchanged. The assay is described as follows: qHTS Assay for Inhibitors of CDC-like Kinase 4 (ADP-FP Assay) (AID 1795). Also: nearly all actives have a fitted effect of over 60% in size. Also: potency is read from the fitted curve at half-maximal effect. In short, it runs like this: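 Recombinant Clk4 (6.25 nM) phosphorylated 100 uM RS repeat peptide with 1 uM ATP in 25 mM Tris pH 7.5, 10 mM MgCl2, 0.5 mM EGTA, 2.5 mM DTT, 0.01% Triton X-100 for 1 h. ADP was detected by Transcreener ADP2 competitive fluorescence polarization after 30 min at room temperature.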

Assay [13] is described as follows: Primary qHTS for small molecule stabilizers of the endoplasmic reticulum resident proteome: Secreted ER Calcium Modulated Protein (SERCaMP) assay (AID 1508630). Also: % is scaled to controls: 0 for no effect and ±100 for the full control effect. In short, it runs like this:
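The SH-SY5Y reporter protocol was run at 3 concentrations up to 38.3 uM (primary) or 11 concentrations (follow-up): 16 h compound, 100 nM thapsigargin for 4 h, then extracellular luciferase luminescence.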

Assay [14] can be described thus: qHTS Assay for Identification of Small Molecule Agonists for Hypoxia Response Element Signaling Pathway (AID 914; active = well fitted activation curve with a large enough effect in the signal ratio, with a control signal flat, not every such curve was filed as active; the % refers to the signal ratio; also: potency is read from the fitted curve at half-maximal effect; as to activation: % of control where 0% means no effect). The note with it: ME-180 (cervical carcinoma) HRE-bla reporter, beta-lactamase ratio, CoCl2, 17 h; activation: hits give high values. The gist of the method: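 Read-out: CCF4 FRET ratio of 460nm to 530nm emission (excitation 405nm) after 2.5 hours at room temperature, taken from HRE-bla ME-180 cells that had been exposed to compound and EC50 CoCl2 for 17 hours.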

Assay [15] concerns the target Ubiquitin carboxyl-terminal hydrolase 1 (Homo sapiens) (UniProt O94782). The assay is described as follows: Inhibitors of USP1/UAF1: Pilot qHTS (AID 504865).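 Also: rhodamine fluorescence freed from ubiquitin-rhodamine substrate followed over time; top concentration of the series differs between compounds; % is scaled to controls: 0 for no effect and ±100 for the full control effect; nearly all actives have a fitted effect of over 35% in size.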 In short, it runs like this: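 USP1/UAF1 complex at 1 nM preincubated 15 min at room temperature with compound, then Ub-Rho substrate added at 150 nM final. Fluorescence (480/540 nm) read kinetically in 50 mM HEPES pH 7.8, 0.5 mM EDTA, 1 mM TCEP, 0.1 mg/ml BSA, 0.01% Tween-20.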

Assay [16] concerns the target Lysosomal acid glucosylceramidase (Homo sapiens) (UniProt P04062). Nature of the assay: Glucocerebrosidase-p2 (AID 348; in the data active = potency below about 10 µM; also: potency is read from the fitted curve at half-maximal effect). As to conditions: purified GBA, blue fluorogenic substrate, 40 min. The gist of the method:
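Normal human glucocerebrosidase (0.2 nM) with blue fluorogenic substrate (80 uM final) in citrate/phosphate pH 5.9 with 10mM sodium taurocholate, 0.01% tween-20; 40 min RT, NaOH/glycine stop; fluorescence Ex 365/Em 440; AC50 from a titration from 0.6 nM upwards.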

The target in assay [17] is Cytochrome P450 3A4 (Homo sapiens) (UniProt P08684). Nature of the assay: qHTS Assay for Inhibitors and Substrates of Cytochrome P450 3A4 (AID 884). Also: potency is read from the fitted curve at half-maximal effect; nearly all actives have a fitted effect of over 50% in size. The gist of the method: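 Luminescent readout of luciferin produced by CYP3A4 (20 nM) dealkylation of Luciferin-PPXE, 25 uM (its KM). NADPH-driven reaction ran 60 min at RT after 10 min compound preincubation; data scaled to 57 uM ketoconazole as 100% inhibition.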
Cytochrome P450 3A4 (Homo sapiens), sequence (P08684 whole entry, looked up): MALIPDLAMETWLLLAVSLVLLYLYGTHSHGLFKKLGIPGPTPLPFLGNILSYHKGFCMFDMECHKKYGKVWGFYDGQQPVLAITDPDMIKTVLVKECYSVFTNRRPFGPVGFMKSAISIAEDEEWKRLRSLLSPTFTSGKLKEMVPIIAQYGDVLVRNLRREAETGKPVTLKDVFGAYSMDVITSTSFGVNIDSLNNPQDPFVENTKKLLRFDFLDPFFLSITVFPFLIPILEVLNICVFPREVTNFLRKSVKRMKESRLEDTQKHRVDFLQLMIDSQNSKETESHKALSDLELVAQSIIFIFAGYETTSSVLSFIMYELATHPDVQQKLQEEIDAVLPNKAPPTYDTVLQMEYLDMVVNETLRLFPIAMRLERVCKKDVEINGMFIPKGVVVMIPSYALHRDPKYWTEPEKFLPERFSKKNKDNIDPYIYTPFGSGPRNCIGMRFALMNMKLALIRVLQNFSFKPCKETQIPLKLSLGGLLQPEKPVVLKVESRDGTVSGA

Assay [18] concerns the target Cytochrome P450 2C19 (Homo sapiens) (UniProt P33261). Nature of the assay: qHTS Assay for Inhibitors and Substrates of Cytochrome P450 2C19 (AID 899). Also: potency is read from the fitted curve at half-maximal effect; nearly all actives have a fitted effect of over 60% in size. In short, it runs like this:
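NADPH-dependent conversion of Luciferin-H EGE (10uM, at KM) by 5nM enzyme in 50mM KPO4, 60 min at 37C following 10 min compound preincubation. Stopped with luciferin detection buffer; luminescence read after 20 min.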

Values without a mark were called inactive. Results filed as inconclusive are left out. The source made the active and inactive calls. Unless noted, calls follow the shape of the dose curve; as a rule, active = well fitted curve in the direction sought with a large enough effect; inconclusive = small, poorly fitted or top-dose-only effect, or another doubt; inactive = no such curve, though single readings can be large; an effect the other way counts as inactive or inconclusive.

Dual specificity protein kinase CLK4 (Homo sapiens), sequence (Q9HAZ1 whole entry, looked up): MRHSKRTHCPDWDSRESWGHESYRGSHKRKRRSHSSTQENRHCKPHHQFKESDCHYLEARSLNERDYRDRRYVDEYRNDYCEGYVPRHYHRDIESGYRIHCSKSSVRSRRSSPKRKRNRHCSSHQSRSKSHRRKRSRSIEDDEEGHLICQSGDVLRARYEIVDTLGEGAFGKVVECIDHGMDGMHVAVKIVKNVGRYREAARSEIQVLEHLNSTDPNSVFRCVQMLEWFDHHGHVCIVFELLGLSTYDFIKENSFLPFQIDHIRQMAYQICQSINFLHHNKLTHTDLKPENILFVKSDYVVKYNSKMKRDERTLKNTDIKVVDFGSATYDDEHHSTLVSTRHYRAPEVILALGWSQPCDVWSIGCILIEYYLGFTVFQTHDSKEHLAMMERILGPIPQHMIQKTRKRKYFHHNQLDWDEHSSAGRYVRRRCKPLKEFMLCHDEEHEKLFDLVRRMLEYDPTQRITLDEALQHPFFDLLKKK
Cytochrome P450 1A2 (Homo sapiens), sequence (P05177 whole entry, looked up): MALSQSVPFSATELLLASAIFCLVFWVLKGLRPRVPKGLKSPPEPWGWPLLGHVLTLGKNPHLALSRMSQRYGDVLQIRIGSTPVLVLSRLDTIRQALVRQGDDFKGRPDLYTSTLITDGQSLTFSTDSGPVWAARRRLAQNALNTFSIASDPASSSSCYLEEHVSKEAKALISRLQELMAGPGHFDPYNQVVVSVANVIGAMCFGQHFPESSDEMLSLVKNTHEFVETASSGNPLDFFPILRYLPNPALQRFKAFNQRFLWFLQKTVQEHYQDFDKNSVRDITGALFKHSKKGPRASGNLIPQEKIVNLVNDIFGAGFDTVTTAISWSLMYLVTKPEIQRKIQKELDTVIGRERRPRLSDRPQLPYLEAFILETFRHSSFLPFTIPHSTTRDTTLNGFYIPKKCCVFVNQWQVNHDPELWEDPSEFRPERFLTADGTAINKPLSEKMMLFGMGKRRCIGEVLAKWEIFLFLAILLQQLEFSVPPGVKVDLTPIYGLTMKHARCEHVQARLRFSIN
3',5'-cyclic-AMP phosphodiesterase 4B (Homo sapiens), sequence (Q07343 whole entry, looked up): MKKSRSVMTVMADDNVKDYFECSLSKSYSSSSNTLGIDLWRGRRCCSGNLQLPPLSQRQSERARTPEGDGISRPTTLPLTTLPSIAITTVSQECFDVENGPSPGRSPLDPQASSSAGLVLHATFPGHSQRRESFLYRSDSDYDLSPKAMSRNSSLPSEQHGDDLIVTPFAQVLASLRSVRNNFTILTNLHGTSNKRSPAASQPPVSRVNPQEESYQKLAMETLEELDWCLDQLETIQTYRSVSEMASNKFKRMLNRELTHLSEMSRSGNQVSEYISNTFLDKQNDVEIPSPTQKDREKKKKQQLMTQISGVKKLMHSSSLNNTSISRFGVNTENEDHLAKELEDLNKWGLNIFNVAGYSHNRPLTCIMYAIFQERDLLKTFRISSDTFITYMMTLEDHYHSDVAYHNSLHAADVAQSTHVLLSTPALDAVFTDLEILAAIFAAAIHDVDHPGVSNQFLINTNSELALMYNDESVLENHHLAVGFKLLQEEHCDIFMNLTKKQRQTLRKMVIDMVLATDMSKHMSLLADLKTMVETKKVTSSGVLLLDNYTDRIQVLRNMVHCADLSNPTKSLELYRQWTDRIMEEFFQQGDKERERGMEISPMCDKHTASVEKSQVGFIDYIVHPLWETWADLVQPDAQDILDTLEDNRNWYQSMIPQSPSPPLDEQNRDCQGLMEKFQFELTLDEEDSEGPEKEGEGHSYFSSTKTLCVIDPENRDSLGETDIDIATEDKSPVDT
Ubiquitin carboxyl-terminal hydrolase 1 (Homo sapiens), sequence (O94782 whole entry, looked up): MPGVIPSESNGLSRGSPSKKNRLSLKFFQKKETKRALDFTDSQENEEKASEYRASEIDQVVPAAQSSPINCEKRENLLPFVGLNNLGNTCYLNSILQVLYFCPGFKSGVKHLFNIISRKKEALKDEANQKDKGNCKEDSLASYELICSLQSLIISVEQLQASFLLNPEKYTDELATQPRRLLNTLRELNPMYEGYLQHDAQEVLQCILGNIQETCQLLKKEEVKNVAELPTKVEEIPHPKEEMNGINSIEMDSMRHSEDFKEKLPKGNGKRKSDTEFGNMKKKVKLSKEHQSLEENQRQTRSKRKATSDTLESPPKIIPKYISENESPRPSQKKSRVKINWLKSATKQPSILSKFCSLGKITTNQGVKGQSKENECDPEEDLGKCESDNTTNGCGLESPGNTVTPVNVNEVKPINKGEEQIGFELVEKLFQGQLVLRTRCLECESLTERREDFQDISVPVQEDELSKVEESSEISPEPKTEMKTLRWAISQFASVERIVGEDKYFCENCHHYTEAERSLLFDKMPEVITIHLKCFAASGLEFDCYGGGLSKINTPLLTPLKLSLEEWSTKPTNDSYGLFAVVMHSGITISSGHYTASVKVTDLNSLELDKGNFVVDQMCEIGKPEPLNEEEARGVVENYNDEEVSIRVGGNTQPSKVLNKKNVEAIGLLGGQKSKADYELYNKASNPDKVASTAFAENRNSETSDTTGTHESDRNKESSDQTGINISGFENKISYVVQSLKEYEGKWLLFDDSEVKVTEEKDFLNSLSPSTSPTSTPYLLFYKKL
Lysosomal acid glucosylceramidase (Homo sapiens), sequence (P04062 whole entry, looked up): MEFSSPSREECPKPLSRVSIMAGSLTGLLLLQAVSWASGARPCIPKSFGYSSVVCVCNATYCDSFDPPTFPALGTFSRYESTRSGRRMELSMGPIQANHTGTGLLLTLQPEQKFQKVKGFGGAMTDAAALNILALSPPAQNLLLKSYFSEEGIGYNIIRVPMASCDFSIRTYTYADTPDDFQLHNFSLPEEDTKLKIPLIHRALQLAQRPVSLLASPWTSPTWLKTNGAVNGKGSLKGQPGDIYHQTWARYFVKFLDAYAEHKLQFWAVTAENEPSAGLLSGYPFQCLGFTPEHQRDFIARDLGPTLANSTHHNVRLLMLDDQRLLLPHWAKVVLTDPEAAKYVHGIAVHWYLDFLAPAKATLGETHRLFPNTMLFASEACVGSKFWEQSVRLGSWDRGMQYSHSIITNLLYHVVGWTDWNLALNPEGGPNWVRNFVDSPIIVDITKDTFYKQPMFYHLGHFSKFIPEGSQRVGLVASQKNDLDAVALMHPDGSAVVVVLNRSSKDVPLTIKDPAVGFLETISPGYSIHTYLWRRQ
Cytochrome P450 2C19 (Homo sapiens), sequence (P33261 whole entry, looked up): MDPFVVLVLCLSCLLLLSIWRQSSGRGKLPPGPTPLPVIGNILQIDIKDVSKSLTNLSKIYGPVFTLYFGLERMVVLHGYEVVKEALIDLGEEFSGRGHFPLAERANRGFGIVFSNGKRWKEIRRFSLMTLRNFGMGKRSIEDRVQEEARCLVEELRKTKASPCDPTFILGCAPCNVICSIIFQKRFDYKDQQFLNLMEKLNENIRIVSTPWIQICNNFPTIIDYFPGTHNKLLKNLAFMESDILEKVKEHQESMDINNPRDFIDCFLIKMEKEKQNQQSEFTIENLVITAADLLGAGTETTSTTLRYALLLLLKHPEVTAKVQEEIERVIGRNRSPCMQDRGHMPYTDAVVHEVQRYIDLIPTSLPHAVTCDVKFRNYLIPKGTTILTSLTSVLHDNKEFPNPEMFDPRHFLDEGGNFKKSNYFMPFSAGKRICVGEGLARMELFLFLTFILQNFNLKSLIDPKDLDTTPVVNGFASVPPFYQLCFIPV

As to `CN1CCN(c2ncc3nc(-c4cn(C)c5ccccc45)c(=O)n(-c4ccccc4)c3n2)CC1`, the figures for the activity change, negative = inhibition in assay [1] and in [3] were 2.43% and 20%, respectively. Further, the Potency is 15.8 µM (active) in assay [2], > 9.22 µM in assay [5] and > 46 µM in [6]. Moreover, the activity, negative = inhibition in assay [4] is 4.99%. The Potency result in [7], in assay [8], in assay [9], in assay [10], in [11] and in assay [12] was “inactive” throughout. Also, the result in assay [13] was inactive.

For the compound `CN(C)c1ncc2nc(-c3cc(F)cc(F)c3)c(=O)n(Cc3ccc(F)cc3)c2n1`, the Potency entry in assay [2], in assay [7], in assay [8], in [9], in [10] and in assay [11] was “inactive” in each case. The Potency result in [12] and in [15] was “inactive” throughout. Moreover, the Potency in assay [5] was > 46 µM; in [6], > 46 µM; in [14], 3.16 µM (active). Further, in assay [13], the outcome was inactive.

In the case of `CCNc1ncc2nc(-c3ccc(Cl)cc3)c(=O)n(C)c2n1`, the figures for the activity change, negative = inhibition in assay [1] and in assay [3] were 23.6% and 20%, respectively. Moreover, the results for the Potency in [2] and in [6] were 0.398 µM (active) and > 46 µM, respectively. Moreover, the Potency result in [7], in assay [8], in assay [10], in [11], in [12] and in assay [15] was “inactive” each time. The outcome in assay [13] was inactive.

Regarding `c1csc(CNc2ncncc2-c2ccoc2)c1`, the Potency in [16] was > 11.4 µM; in assay [2], 2 µM (active); in assay [5], > 46 µM; in assay [6], > 46 µM; in [17], 2 µM (active). The activity change, negative = inhibition is -12.1% in [1] and 3.52% in assay [3]. Besides, the activity, negative = inhibition in assay [4] is -10.5%. Besides, the Potency entry in assay [7], in assay [8], in [9], in assay [10], in assay [11] and in assay [15] was “inactive” each time. Also, in assay [14], the activation is 2.26%. Moreover, the result in assay [13] was inactive.

For `COc1cccc(-c2cc(NCc3cnc(C)cn3)ncn2)c1`, the Potency was > 11.4 µM in assay [16]; 5.01 µM (active) in [2]; > 46 µM in [5]; > 46 µM in assay [6]; 17.8 µM (active) in [10]; 15.8 µM (active) in [11]. Further, the activity change, negative = inhibition in assay [1] is 12.1%; in [3], -0.299%. The activity, negative = inhibition in assay [4] is -1.25%. Moreover, the Potency entry in assay [7], in assay [8], in assay [9] and in [15] was “inactive” in each case. Also, the outcome in assay [13] was inactive.

As to `COc1cccc(-c2ccc3ncnc(N4CCOCC4)c3c2)c1`, the Potency in assay [2] was 1 µM (active); in assay [5] it was > 46 µM; in [6], > 46 µM; in assay [18], 3.98 µM (active); in [10], 1.41 µM (active); in assay [11], 1.58 µM (active). Moreover, the Potency in assay [12] is 1.12 µM (active). For the same compound, the activity, negative = inhibition in assay [4] is 8.65%. The Potency result in assay [7], in assay [9] and in assay [15] was “inactive” throughout. Also, in [13], the outcome was inactive.
